Results from PubChem BioAssay AID2284127 (EPA ToxCast).
Active and inactive are the calls of the source. How the source made its calls: active means hit-call score of the fitted dose curve at least 0.9, where 1 is the maximum; inactive means score below 0.9.

biological target: human Receptor-type tyrosine-protein phosphatase F (PTPRF/LAR), PTPRF (gene 5792) (UniProt P10586); experiment: ERF_TW_ENZ_hPTPRF: Eurofins (ERF) Enzymatic LeadHunter Assay for human Receptor-type tyrosine-protein phosphatase F (PTPRF/LAR)
Sequence (P10586 whole entry, looked up): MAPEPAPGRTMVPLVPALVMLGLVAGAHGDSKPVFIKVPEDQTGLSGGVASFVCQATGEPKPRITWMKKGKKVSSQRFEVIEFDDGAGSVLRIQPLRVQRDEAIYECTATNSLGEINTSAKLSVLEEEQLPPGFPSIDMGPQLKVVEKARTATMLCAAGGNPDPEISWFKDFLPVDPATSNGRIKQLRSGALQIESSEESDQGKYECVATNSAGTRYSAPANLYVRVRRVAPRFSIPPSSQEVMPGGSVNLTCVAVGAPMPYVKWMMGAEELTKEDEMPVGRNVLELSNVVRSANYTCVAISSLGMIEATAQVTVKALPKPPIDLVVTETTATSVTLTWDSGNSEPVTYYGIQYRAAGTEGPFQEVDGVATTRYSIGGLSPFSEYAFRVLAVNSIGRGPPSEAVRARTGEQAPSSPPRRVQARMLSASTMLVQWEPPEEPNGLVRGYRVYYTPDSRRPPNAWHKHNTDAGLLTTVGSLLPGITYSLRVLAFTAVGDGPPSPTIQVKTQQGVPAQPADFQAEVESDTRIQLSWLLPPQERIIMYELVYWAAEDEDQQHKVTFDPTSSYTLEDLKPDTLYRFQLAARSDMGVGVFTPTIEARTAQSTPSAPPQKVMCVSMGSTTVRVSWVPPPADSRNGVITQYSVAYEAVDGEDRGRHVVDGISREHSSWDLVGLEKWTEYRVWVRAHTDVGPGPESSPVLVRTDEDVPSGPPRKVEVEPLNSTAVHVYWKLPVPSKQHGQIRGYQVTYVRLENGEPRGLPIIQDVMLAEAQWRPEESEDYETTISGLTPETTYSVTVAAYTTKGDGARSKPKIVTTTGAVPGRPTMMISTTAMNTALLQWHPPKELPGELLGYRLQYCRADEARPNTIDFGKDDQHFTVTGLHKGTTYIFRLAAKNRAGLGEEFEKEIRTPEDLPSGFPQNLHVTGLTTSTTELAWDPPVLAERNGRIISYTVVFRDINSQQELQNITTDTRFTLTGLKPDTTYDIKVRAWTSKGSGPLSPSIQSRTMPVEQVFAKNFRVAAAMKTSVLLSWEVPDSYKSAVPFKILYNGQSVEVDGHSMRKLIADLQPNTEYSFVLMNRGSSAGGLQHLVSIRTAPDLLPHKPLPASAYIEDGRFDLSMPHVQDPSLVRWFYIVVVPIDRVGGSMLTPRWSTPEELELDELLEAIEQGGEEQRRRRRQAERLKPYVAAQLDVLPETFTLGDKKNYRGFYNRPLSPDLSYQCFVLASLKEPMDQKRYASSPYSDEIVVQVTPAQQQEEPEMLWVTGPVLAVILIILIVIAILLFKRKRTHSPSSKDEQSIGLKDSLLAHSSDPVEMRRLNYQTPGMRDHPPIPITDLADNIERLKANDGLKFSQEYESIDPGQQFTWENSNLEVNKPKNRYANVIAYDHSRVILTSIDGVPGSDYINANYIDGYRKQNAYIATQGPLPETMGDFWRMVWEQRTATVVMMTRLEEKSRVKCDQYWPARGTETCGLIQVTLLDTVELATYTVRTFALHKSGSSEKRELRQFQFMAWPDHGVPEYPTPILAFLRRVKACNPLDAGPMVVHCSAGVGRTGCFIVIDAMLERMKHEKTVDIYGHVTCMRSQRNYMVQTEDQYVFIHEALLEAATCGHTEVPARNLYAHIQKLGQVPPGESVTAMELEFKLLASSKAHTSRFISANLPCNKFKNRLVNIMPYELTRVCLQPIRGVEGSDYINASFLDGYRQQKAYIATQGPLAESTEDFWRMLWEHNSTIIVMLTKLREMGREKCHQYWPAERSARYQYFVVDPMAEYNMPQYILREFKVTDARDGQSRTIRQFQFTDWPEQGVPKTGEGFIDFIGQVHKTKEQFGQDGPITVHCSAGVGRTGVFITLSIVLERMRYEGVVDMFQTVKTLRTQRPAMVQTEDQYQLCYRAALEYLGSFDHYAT
Protocol: ERF_TW_ENZ_hPTPRF is a biochemical, single-readout assay that uses extracted gene-proteins in a cell-free assay. Measurements were taken 1 hour after chemical dosing in a 96-well plate. See LAR Human Phosphatase Enzymatic Assay, Panlabs.ERF_TW_ENZ_hPTPRF is an assay component calculated from the ERF_TW_ENZ_hPTPRF assay. It is designed to measure enzyme activity using a type of enzyme reporter as detected by fluorescence intensity with spectrophotometry technology.Data from the assay component ERF_TW_ENZ_hPTPRF was analyzed at the assay endpoint, ERF_TW_ENZ_hPTPRF, in the positive analysis fitting direction relative to DMSO as the negative control and baseline of activity. Using a type of enzyme reporter, loss-of-signal activity can be used to understand changes in enzymatic activity as they relate to gene PTPRF. To generalize the intended target to other relatable targets, this assay endpoint is annotated to the phosphatase intended target family, where the subfamily is receptorasA tyrosine phosphatase.
Human recombinant protein phosphatase LAR expressed in E. coli is used. Test compound and/or vehicle is preincubated with 0.48 ng/ml enzymedouble dagger for 15 minutes at 37C in modified HEPES buffer pH 7.2. The reaction is initiated by addition of 10 uM DiFMUP for 60 minutes. Determination of the amount of DiFMU formed is read spectrofluorimetrically at 358 nm/450 nm. […]

SMILES	AC50
O=C(/C=C/c1ccc(O)cc1)CC(=O)/C=C/c1ccc(O)cc1	5 µM (active)
